In ChEMBL document CHEMBL3988442, “University of Dundee, Small-Polar-MMV Screening Library” (2021):

These molecules were tested against AMP-activated protein kinase, AMPK (Homo sapiens) (UniProt P54646+O43741+P54619+Q9UGJ0+Q9Y478+Q13131+Q9UGI9) (assay: AMP-dependent Kinase enzyme assay. An in vitro enzyme assay that detects ADP turnover that is directly proportional to AMPK activity. This uses naive AMPK that is activated during the assay with MK-8722). Details: 30 µM.
Format: functional
Design: scale not given: direction of the effect not stated beside the values

Row | SMILES | Percent Effect [%]
1 | c1cnc(N2CCC(c3nccn3CC3CC3)CC2)nc1 | 9.63
2 | CNc1ccc(C)cc1C(=O)N1CCCC2(CCNC2)C1 (stereo unspecified) | 10.4
3 | Cc1nsc(C(=O)NCCc2ccc(S(N)(=O)=O)cc2)n1 | 2.83
4 | CCC(C)Oc1ccc(CNCCNS(C)(=O)=O)cc1Cl (stereo unspecified) | 5
5 | CN(Cc1noc(-c2ccccc2)n1)C(=O)CSc1nnc(N)s1 | 1.22
6 | COC(=O)c1ncccc1N1CCCCC1 | 2.81
7 | CCN(C)Cc1cccc(CNC(=O)NCCc2ccccn2)c1 | 3.33
8 | CN(C)c1ncccc1CNC(=O)NCC(c1cccs1)N(C)C (stereo unspecified) | -9.48
9 | CCN1CCC(CC(=O)NCCc2nc(C)cc(C)n2)CC1 | 1.66
10 | COc1ccc(Br)c(NC(=O)NCc2cnn(C)c2)c1 | -1.99
11 | COCC(C)NC(=O)N1CCN(S(C)(=O)=O)CC1 (stereo unspecified) | 11.4
12 | c1ncc(-c2cn(CCSc3cnn[nH]3)nn2)cn1 | -3.28
13 | CN(C)C(C(=O)N1CCN(CCn2cccc2)CC1)c1ccc(F)cc1 (stereo unspecified) | -8.31
14 | CCn1nc(C(C)C)cc1C(=O)NCC1CCCN(c2ccccn2)C1 (stereo unspecified) | 6.64
15 | CCC(NCCn1cc(C)cn1)C(=O)Nc1cc(C)on1 (stereo unspecified) | -6.29
16 | CC(C)n1cnnc1SCCN(C)c1ccccc1 | 8.44
17 | CN(Cc1nc(N)nc(N(C)C)n1)Cc1cccc2ccccc12 | -3.23
18 | COc1nc2c(cc1C(=O)NC(C)Cc1cc(C)n[nH]1)CCC2 (stereo unspecified) | -15.8
19 | Cc1ccccc1SCC(=O)N[C@H]1CC[C@H](n2cnnc2)CC1 | 1.98
20 | CC(CO)NS(=O)(=O)c1cccc(C(C)C)c1 (stereo unspecified) | -0.593
21 | O=C(Cc1nc(-c2ccncc2)n[nH]1)NCCCN1CCOCC1 | -0.0149
